# Myeloid diff 2 – induction of myeloid progenitor differentiation, primary screen, cell-based, flow cytometry, MLPCN library. actives 1% (n = 360,000). ER-HoxA9 myeloid progenitors, lysozyme-GFP differentiation. AID 624256, 2012. calls only at 10 µM;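 active = normalized GFP-positive differentiation at or above the plate's own cutoff, the solvent-only control mean plus 3 SD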;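 note: cells exposed to compound for four days before flow analysis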
# MIN6 prolif-1 – inducers of MIN6 beta-cell proliferation, primary screen, ATP luminescence, uHTS | MIN6 cells proliferation, ATPlite luminescence, 48 h; cells starved in 0.2% serum; 100% = growth in 10% serum | proliferation, % at 10 µM | actives 0.29% (n = 330,000);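 active = compounds whose signal lies at least 3.5 SD above the mean of all wells on their plate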;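 note: 0% = DMSO-treated cells in low-serum medium and 100% = 10% serum control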
# iPSC survival up – enhancers of single-cell hiPSC survival, primary screen, ATPlite luminescence; 100% = ROCK inhibitor wells, 0% = DMSO; survival enhancement, % at 20 µM; actives 0.044% (n = 360,000); in the data active = survival enhancement above about 18%;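 note: cells exposed to compounds for 16 hours before the ATP read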
# ABCB6 inh 2 – ABCB6 transporter inhibitors, primary screen, K562-ABCB6 cells, flow cytometry, MLPCN library; ATP-binding cassette sub-family B member 6 (Homo sapiens), Q9NP58; K562-ABCB6 porphyrin accumulation, 1 h; hits give low values; fluorescence ratio to DMSO, % at 10 µM; actives 0.19% (n = 360,000); AID 602162, 2011;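 active = fluorescence ratio to DMSO below 75%, the collection mean minus 3 SD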;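 note: signal is porphyrin accumulated inside mitochondria; 100% equals median channel fluorescence of DMSO control wells; lower ratio means ABCB6 inhibition with less porphyrin fluorescence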
# H9c2 protect – cardioprotection against H2O2-induced cell death, primary screen, uHTS, H9c2 cells, ATPLite luminescence; H9c2 cardiomyocytes, H2O2 injury protection, 2 h; protection from H2O2 cell death, % at 20 µM; actives 0.63% (n = 360,000); AID 588492, 2011;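 active = compounds giving at least 50% protection of heart cells from peroxide-induced death in the single-dose screen, raw or plate-pattern-corrected value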;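 note: 0% = DMSO wells with peroxide and 100% = DMSO wells without peroxide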
# MIN6 prolif-2 – inducers of beta-cell proliferation in MIN6, confirmation, MIN6 cells, mouse. shares compounds with MIN6 prolif-1. ATPlite luminescence, 48 h; cells kept in 0.2% serum; scaled between 0.2% and 10% serum. proliferation increase, % at 50 µM. 920 tested, under 10 active. AID 463095, 2010;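 active = proliferation increase above 40% at any of the four tested concentrations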
# The depositor's hits bear a star; i = inactive; · = no result given. The list is not random: actives were taken first. Their share in the collection is about 2.2%.
SMILES,Myeloid diff 2,MIN6 prolif-1,iPSC survival up,ABCB6 inh 2,H9c2 protect,MIN6 prolif-2
Cn1c(=O)oc2cc(S(=O)(=O)N3CCC(C(=O)N4CCN(c5ccccc5)CC4)CC3)ccc21,i,-0.7,-1.0,102.0,7.5,·
CC1CCCCN1C(=O)COC(=O)c1cc([N+](=O)[O-])ccc1N (configuration not stated),i,14.7*,-0.5,102.0,-1.1,1.0
CCc1nnc(NC(=O)COc2ccccc2[N+](=O)[O-])s1,i,4.6*,-0.2,97.0,4.5,-0.7
Cc1sc(-c2ccncc2)nc1OC(=O)c1ccc(F)cc1F,i,-4.1,2.1,103.0,6.7,·
CC(C)C[C@H](NC(=O)N1CCn2c1nc1ccccc12)C(=O)N1CCCCC1,i,12.3*,-0.3,95.0,0.8,-3.3
Nc1nc(CSc2nc3ccccc3s2)nc(N2CCCCC2)n1,i,9.0*,1.8,103.0,-21.7,1.8
C=CC(=O)NC(NC(=O)C=C)c1ccc(Br)cc1,i,-2.2,-1.3,101.0,-0.2,·
COc1ccc(CCN(C)C(=O)c2cc(-c3ccccc3)nc3ccc(C)cc23)cc1OC,i,11.0*,0.4,94.0,0.0,-6.0
CC1(C)CNC(=O)CC(C)(C)N1O,i,6.6*,1.1,100.0,0.4,-4.3
COc1cccc(NC(=O)CSc2nnc(-c3cc(C)[nH]n3)n2N)c1,i,-1.6,0.1,98.0,-0.5,·
Cn1c(SCC(=O)Nc2ccc3c(c2)CCC3)nnc1C1CC1,i,1.3,1.9,105.0,3.9,·
CN1CCN(c2nc3c(c(=O)n(C)c(=O)n3C)n2Cc2ccc(F)cc2)CC1,i,2.3,0.2,100.0,9.5,·
CCOC(=O)c1ccccc1NC(=O)c1cccs1,i,7.4*,0.1,96.0,-2.2,3.9
S=C(NCCN1CCOCC1)N/N=C/c1cccs1,i,10.4*,-0.2,96.0,0.3,-6.4
Cc1ccc(NC2CCCN(C(=O)CCC3=NNC(=O)CC3)C2)cc1C (configuration not stated),i,-0.4,-0.5,103.0,1.2,·
N#Cc1nc(Nc2cccc(Cl)c2)c2ncn(C3CCCC3)c2n1,·,0.8,-2.4,90.0,-15.8,·
COc1ccccc1/C=C/C(=O)OCC(=O)Nc1ccc2c(c1)OCO2,i,-3.1,-0.5,94.0,0.4,·
CCCCc1n[nH]c2c1/C(=N/OCC)CC(C)(C)C2,i,9.1*,-0.4,97.0,-5.3,-6.3
Clc1ccccc1N1CCN(c2ncnc3nc[nH]c23)CC1,i,13.1*,0.5,101.0,-7.5,0.7
Clc1ccc(-c2nnc(CNC3CC3)o2)cc1,i,9.5*,0.8,100.0,1.1,-2.6
Cc1ccc(C(=O)c2sc3c(c2N)c(=O)[nH]c(=O)n3CCc2ccccc2)cc1,i,-5.9,1.8,103.0,1.0,·
Cc1ccc(N(CC(=O)N2CC(=O)Nc3ccccc32)S(=O)(=O)c2ccc3c(c2)OCCO3)cc1,i,-2.2,-1.0,99.0,1.2,·
CC(=O)N(/N=C1\Sc2ccccc2C1=O)c1ccccc1C,i,-1.9,-1.2,112.0,-20.7,·
COc1cc2c(cc1OC)C1=C(C#N)CCC(=NC(=O)c3ccco3)N1CC2,i,9.8*,-1.0,103.0,5.2,4.2
O=S(=O)(c1ccccc1Cl)N1CCCC(c2nc(-c3cccnc3)no2)C1 (configuration not stated),i,7.4*,-0.4,99.0,-6.6,-4.0
SMILES,Myeloid diff 2,MIN6 prolif-1,iPSC survival up,ABCB6 inh 2,H9c2 protect,MIN6 prolif-2
COCC(C)n1c(SCC(=O)N2CC(=O)Nc3ccccc32)nc2ccccc2c1=O (configuration not stated),i,10.9*,-2.9,98.0,4.6,1.3
O=S(=O)(Nc1nccs1)c1ccc(Nc2nnc(-c3ccccc3)c3ccccc23)cc1,i,0.0,-2.1,101.0,-8.0,·
CCOc1ccccc1CNC(=O)CNC(=O)c1cccs1,i,17.1*,-0.6,98.0,6.8,1.2
CCCN(CCC)C(=O)Cn1c(=O)c2ccccc2n2c(=S)sc(-c3ccccc3C)c12,i,0.0,-0.5,106.0,-3.6,·
Nc1ccc(-c2nnnn2-c2ccc(N)cc2)cc1,i,5.3*,-0.1,106.0,5.3,-2.8
CCn1c(=O)[nH]c(=O)c2c(N)c(C(=O)c3cc(F)ccc3F)sc21,i,9.1*,0.6,96.0,10.5,1.7
Cc1ccc(CNc2nc(NCc3ccccc3)nc3ccsc23)c(C)c1,i,·,-1.6,92.0,-18.8,·
CCOc1ncccc1C(=O)Nc1cccc(S(=O)(=O)NC2=NCCC2)c1,i,11.9*,-2.5,96.0,11.6,0.5
CCOC(=O)c1c(C)c(C(=O)N2CCc3ccccc3C2)c(C)n1CC,i,3.5,2.3,98.0,9.7,·
COc1ccc2[nH]c3c(c2c1)CC(C)NC3=O (configuration not stated),i,7.3*,0.3,100.0,-2.3,4.5
CCC1c2ccc(C)n2CCN1C(=O)Nc1ccccc1C(=O)OC (configuration not stated),i,-1.4,-2.0,108.0,1.9,·
COc1ncnc(-c2ccccc2)c1-c1ccccc1,i,7.8*,-0.6,100.0,-2.4,0.7
COc1ccc(CCN2CN(S(=O)(=O)c3ccccc3)c3nc4ccccc4nc32)cc1,i,0.1,1.6,102.0,-5.8,·
Cc1ccc(-n2nc3c(=O)n(CC(=O)NCc4ccccc4Cl)nc(C)c3c2C)cc1,i,-0.9,1.2,103.0,-1.7,·
CN(C)C(/C=C/Nc1cccc([N+](=O)[O-])c1)=C(C#N)C#N,i,8.1*,-1.1,98.0,1.1,0.9
CN(c1ccc(C(=O)Nc2ccc3c(c2)OCO3)cc1)S(C)(=O)=O,i,-2.4,1.8,99.0,-8.4,·
Cc1c(NC(=O)CN2CCN(c3ccccc3)CC2)c(=O)n(-c2ccccc2)n1C,i,-3.3,5.6,98.0,-16.6,·
Cc1ccc(/C=N/NC(=O)c2nnn(-c3nonc3N)c2C(C)C)s1,i,-2.0,0.7,106.0,3.5,·
CCOC(=O)C(CC)Sc1nc2c(c(=O)[nH]c(=O)n2C)n1C/C=C(/C)Cl (configuration not stated),i,5.4*,0.0,98.0,7.2,-6.2
CC1CCN(S(=O)(=O)c2ccc(NC(=O)C3CCN(C(=O)c4ccco4)CC3)cc2)CC1,i,-0.4,-0.4,104.0,-13.4,·
Cc1c([N+](=O)[O-])c2ccc(O)cc2n1-c1ccccc1,i,15.0*,-0.3,93.0,12.2,7.8
C/C(=N/NC(=O)c1ccc(Br)s1)c1ccncc1,i,14.9*,-0.3,97.0,8.6,3.2

# Assay outcomes: PubChem BioAssay, several laboratories
